# Assay results published in PubChem BioAssay.
# The source made the active and inactive calls.
# Experiments:
# [1] = system: Plasmodium falciparum Sir2 (PF13_0152, Sir2A); assay: pfSir2 binders on small-molecule microarrays, primary screen, biochemical, small-molecule microarray, 635 nm fluorescence (AID 1098); conditions: small-molecule microarray binding, fluorescence 635 nm; higher = more signal;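 note: score merges spot fluorescence intensity with its signal-to-noise ratio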
# [2] = small-molecule microarray binders of probe aDKK1, primary screen, biochemical, biotinylated probe, 635/667 nm fluorescence (AID 1099); conditions: higher = more signal;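 note: score merges 667nm spot fluorescence with signal to noise across triplicate slides; reference of the scale not given here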
# [3] = small-molecule microarray binders of probe aCHRDL2, primary screen, biochemical, biotinylated probe, 635/667 nm fluorescence (AID 1100); conditions: higher = more signal
# [4] = splicing luciferase reporter signal modulators, primary screen, spliceosome inhibition project, cell-based, HEK293, splice +/- reporter (AID 1101); conditions: luminescence, 24 h, higher = more signal, called active from +8 up or from −8 down;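 note: HEK293 cells carrying a splicing-competent luciferase reporter gene; test concentration not given here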
# [5] = molecular target: Fibroblast growth factor 10 (Homo sapiens) (UniProt O15520); assay: FGF10 binders on small-molecule microarrays, primary screen, biochemical, small-molecule microarray, 635 nm fluorescence (AID 1102); conditions: FGF10 binding, fluorescence 635 nm, higher = more signal
# Sequence of Fibroblast growth factor 10 (Homo sapiens) (O15520 whole entry, looked up): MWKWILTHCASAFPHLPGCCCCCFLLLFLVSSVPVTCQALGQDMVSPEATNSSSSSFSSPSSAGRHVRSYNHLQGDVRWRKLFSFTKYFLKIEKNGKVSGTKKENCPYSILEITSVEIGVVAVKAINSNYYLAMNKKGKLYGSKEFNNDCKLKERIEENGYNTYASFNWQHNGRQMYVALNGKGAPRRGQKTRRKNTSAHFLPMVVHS
# [6] = system: glycogen synthase kinase-3 (GSK3A per assay name; protocol says GSK3B); assay: GSK3 binders on small-molecule microarrays, primary screen, biochemical, small-molecule microarray, 635 nm fluorescence, GSK3A (AID 1103); conditions: small-molecule microarray binding, fluorescence 635 nm; higher = more signal; note: the record names both GSK3A and GSK3B
# [7] = molecular target: Epidermal growth factor receptor (Homo sapiens) (UniProt P00533); assay: EGFR binders on small-molecule microarrays, primary screen, biochemical, small-molecule microarray, 635 nm fluorescence (AID 1104); conditions: EGFR binding, higher = more signal;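 note: score merges 667 nm emission intensity with spot signal to noise over triplicate slides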
# Sequence of Epidermal growth factor receptor (Homo sapiens) (P00533 whole entry, looked up): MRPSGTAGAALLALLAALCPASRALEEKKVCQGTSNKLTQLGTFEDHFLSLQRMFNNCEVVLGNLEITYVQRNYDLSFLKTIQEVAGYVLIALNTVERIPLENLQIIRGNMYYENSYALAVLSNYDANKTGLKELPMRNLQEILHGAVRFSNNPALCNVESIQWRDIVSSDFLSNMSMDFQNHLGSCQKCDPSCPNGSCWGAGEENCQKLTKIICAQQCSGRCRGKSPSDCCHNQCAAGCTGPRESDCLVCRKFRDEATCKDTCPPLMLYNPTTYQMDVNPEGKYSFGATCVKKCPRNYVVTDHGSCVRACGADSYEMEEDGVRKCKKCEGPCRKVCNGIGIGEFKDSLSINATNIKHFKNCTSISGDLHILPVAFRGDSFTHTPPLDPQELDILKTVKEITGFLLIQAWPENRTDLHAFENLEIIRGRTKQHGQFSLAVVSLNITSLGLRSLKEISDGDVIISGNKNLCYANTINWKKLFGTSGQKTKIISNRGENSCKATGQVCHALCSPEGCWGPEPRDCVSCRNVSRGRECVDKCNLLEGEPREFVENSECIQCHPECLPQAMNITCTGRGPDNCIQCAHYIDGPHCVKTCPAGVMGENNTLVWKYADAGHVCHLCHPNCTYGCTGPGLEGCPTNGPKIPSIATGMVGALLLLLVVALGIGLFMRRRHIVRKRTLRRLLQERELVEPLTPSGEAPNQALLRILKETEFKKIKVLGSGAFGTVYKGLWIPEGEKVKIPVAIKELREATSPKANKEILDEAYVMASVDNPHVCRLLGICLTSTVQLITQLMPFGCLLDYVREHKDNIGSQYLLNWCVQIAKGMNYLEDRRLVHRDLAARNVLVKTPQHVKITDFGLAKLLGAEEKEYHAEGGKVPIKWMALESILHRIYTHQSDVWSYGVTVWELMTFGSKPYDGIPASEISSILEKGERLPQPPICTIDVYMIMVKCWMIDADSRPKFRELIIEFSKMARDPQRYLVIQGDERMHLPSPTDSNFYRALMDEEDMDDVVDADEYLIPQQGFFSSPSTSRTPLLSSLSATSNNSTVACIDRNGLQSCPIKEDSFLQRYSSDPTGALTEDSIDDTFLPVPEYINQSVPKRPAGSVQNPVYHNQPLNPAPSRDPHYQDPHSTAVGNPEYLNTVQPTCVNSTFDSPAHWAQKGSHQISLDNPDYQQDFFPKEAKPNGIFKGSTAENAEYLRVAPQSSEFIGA
# [8] = molecular target: Follistatin-related protein 3 (Homo sapiens) (UniProt O95633); assay: FSTL3 binders on small-molecule microarrays, primary screen, biochemical, small-molecule microarray, 635 nm fluorescence (AID 1105); conditions: FSTL3 binding, higher = more signal;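 note: score merges emission near 667 nm and signal to noise per printed spot across three slides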
# Sequence of Follistatin-related protein 3 (Homo sapiens) (O95633 whole entry, looked up): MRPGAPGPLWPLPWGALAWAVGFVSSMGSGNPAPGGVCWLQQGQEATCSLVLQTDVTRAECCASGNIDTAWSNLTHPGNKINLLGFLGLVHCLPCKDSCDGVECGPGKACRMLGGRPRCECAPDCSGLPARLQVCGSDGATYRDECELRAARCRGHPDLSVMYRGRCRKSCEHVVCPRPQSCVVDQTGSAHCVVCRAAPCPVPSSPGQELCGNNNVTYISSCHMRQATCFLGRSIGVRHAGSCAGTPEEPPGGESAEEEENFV
# [9] = molecular target: Dickkopf-related protein 1 (Homo sapiens) (UniProt O94907); assay: DKK1 binders on small-molecule microarrays, primary screen, biochemical, small-molecule microarray, 635 nm fluorescence scan (AID 1106); conditions: DKK1 binding, higher = more signal;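 note: score merges emission near 667 nm with signal to noise over three replicate slides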
# Sequence of Dickkopf-related protein 1 (Homo sapiens) (O94907 whole entry, looked up): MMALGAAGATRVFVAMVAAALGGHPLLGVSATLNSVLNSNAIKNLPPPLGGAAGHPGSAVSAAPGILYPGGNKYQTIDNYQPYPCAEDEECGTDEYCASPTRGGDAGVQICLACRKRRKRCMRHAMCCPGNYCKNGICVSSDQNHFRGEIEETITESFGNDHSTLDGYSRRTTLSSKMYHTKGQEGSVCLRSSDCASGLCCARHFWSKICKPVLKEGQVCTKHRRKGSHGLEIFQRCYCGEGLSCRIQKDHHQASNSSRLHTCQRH
# [10] = system: Inhibin beta A chain (activin A); assay: INHBA (activin A) binders on microarrays, primary screen, biochemical, small-molecule microarray, 635 nm fluorescence scan (AID 1107); conditions: small-molecule microarray binding, higher = more signal;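 note: mouse activin A protein probed at 4.33 µg/mL on printed slides; score merges bound-protein fluorescence near 667 nm with spot signal-to-noise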
smiles,measurement,setting,value
O=C1CCCC2OC12C(O)CCc1ccccc1 (stereo not given),composite z-score,[1],-0.2
same,composite z-score,[2],-0.45
same,composite z-score,[3],-0.503
same,z-score,[4],0.00999 (inactive)
same,composite z-score,[5],0.558
same,composite z-score,[6],0.263
same,composite z-score,[7],0.548
same,composite z-score,[8],0.495
same,composite z-score,[9],0.372
same,composite z-score,[10],0.399
NC(=O)NCC#Cc1ccc2c(c1)[C@]1(C(=O)N2)[C@H](c2ccc(O)cc2)N2[C@H](c3ccccc3)[C@H](c3ccccc3)OC(=O)[C@H]2[C@@H]1C(=O)N1CCCCCCC1,composite z-score,[1],1.08
same,composite z-score,[2],1.8
same,composite z-score,[3],1.08
same,z-score,[4],0.445 (inactive)
same,composite z-score,[5],0.593
same,composite z-score,[6],-0.018
same,composite z-score,[7],0.356
same,composite z-score,[8],1.28
same,composite z-score,[9],0.408
same,composite z-score,[10],1.4
CCN1C(=O)[C@H]2[C@H]3[C@H](O)[C@H](O)CC(=NO[C@@H]4O[C@H](CO)[C@@H](O)[C@H](O)[C@H]4O)[C@@H]3CC[C@H]2C1=O,composite z-score,[1],0.562
same,composite z-score,[2],-0.291
same,composite z-score,[3],-0.233
same,z-score,[4],-0.448 (inactive)
same,composite z-score,[5],-0.584
same,composite z-score,[6],-1.42
same,composite z-score,[7],-0.831
same,composite z-score,[8],-0.534
same,composite z-score,[9],-0.0655
same,composite z-score,[10],0.613
C#CCCCON=C1C[C@@H](O)[C@@H](O)[C@@H]2[C@@H]3C(=O)N(CCC(=O)OCC)C(=O)[C@@H]3CC[C@@H]12,composite z-score,[1],-0.346
same,composite z-score,[2],1.17
same,composite z-score,[3],1.51
same,z-score,[4],0.907 (inactive)
same,composite z-score,[5],-0.0714
same,composite z-score,[6],-0.493
same,composite z-score,[7],-0.905
same,composite z-score,[8],-0.911
same,composite z-score,[9],-0.908
same,composite z-score,[10],0.459
CC(C)CON=C1C[C@@H](O)[C@@H](O)[C@@H]2[C@@H]3C(=O)N([C@@H](C)c4ccccc4)C(=O)[C@@H]3CC[C@H]12,composite z-score,[1],0.43
same,composite z-score,[2],-0.325
same,composite z-score,[3],-0.565
same,z-score,[4],0.115 (inactive)
same,composite z-score,[5],1.07
same,composite z-score,[6],0.778
same,composite z-score,[7],0.39
same,composite z-score,[8],1.24
same,composite z-score,[9],0.76
same,composite z-score,[10],-0.204
CO[C@@H]1COC(=O)[C@@H]2CCCN2C(=O)[C@@H](C)COC(=O)[C@H](COCc2ccccc2)NC(=O)CC=C[C@H]1C,composite z-score,[1],0.385
same,composite z-score,[2],-0.559
same,composite z-score,[3],-0.664
same,z-score,[4],-0.425 (inactive)
same,composite z-score,[5],0.613
same,composite z-score,[6],0.575
same,composite z-score,[7],0.239
same,composite z-score,[8],0.478
same,composite z-score,[9],0.356
same,composite z-score,[10],-0.235
O=C1C[C@@H](O)[C@@H](O)[C@@H]2[C@@H]3C(=O)N(Cc4ccc5c(c4)OCO5)C(=O)[C@@H]3CC[C@@H]12,composite z-score,[1],0.27
same,composite z-score,[2],-0.159
same,composite z-score,[3],-0.562
same,z-score,[4],0.706 (inactive)
same,composite z-score,[5],0.715
same,composite z-score,[6],0.45
same,composite z-score,[7],0.428
same,composite z-score,[8],0.675
same,composite z-score,[9],0.78
same,composite z-score,[10],0.365
O=C1C2=CC[C@H]3C(=O)N(Cc4ccc5c(c4)OCO5)C(=O)[C@H]3[C@H]2[C@H](O)[C@@H]2O[C@H]12,composite z-score,[1],0.557
same,composite z-score,[2],-0.141
same,composite z-score,[3],-0.51
same,z-score,[4],0.867 (inactive)
same,composite z-score,[5],0.385
same,composite z-score,[6],0.526
same,composite z-score,[7],0.65
same,composite z-score,[8],0.459
same,composite z-score,[9],0.347
same,composite z-score,[10],0.29
C=CC[C@]1(C(=O)NCc2ccccc2)N=C(c2ccc(OCCCO)cc2)O[C@H]1c1ccccc1,composite z-score,[1],0.689
same,composite z-score,[2],0.213
same,composite z-score,[3],1.06
same,z-score,[4],0.332 (inactive)
same,composite z-score,[5],0.462
same,composite z-score,[6],0.165
same,composite z-score,[7],-0.29
same,composite z-score,[8],0.291
same,composite z-score,[9],-0.328
same,composite z-score,[10],0.173
O=C1C2C=CC(C(O)c3ccc([N+](=O)[O-])cc3)N(Nc3ccc([N+](=O)[O-])cc3)C2C(=O)N1c1ccccc1 (stereo not given),composite z-score,[1],0.867
same,composite z-score,[2],0.969
same,composite z-score,[3],0.539
same,z-score,[4],-0.291 (inactive)
same,composite z-score,[5],0.818
same,composite z-score,[6],1.29
same,composite z-score,[7],0.301
same,composite z-score,[8],0.255
same,composite z-score,[9],-0.12
same,composite z-score,[10],0.69
CC(C)=NOCc1cccc(-c2cc(-c3ccccc3)no2)c1,composite z-score,[1],0.379
same,composite z-score,[2],-0.208
same,composite z-score,[3],-0.609
same,z-score,[4],0.342 (inactive)
same,composite z-score,[5],0.637
same,composite z-score,[6],0.787
same,composite z-score,[7],-0.137
same,composite z-score,[8],0.597
same,composite z-score,[9],0.494
same,composite z-score,[10],-0.21
COC(=O)[C@H]1COC(c2ccc(OCCCO)cc2)=N1,composite z-score,[1],1.16
same,composite z-score,[2],0.378
same,composite z-score,[3],1.07
same,z-score,[4],-0.19 (inactive)
same,composite z-score,[5],-0.13
same,composite z-score,[6],-0.882
same,composite z-score,[7],-0.2
same,composite z-score,[8],-0.576
same,composite z-score,[9],-0.59
same,composite z-score,[10],1.04
CC(C)CON=C1C[C@@H](O)[C@@H](O)[C@@H]2[C@@H]3C(=O)N(C[C@@H]4CCCO4)C(=O)[C@@H]3CC[C@H]12,composite z-score,[1],0.651
same,composite z-score,[2],-0.273
same,composite z-score,[3],-0.356
same,z-score,[4],0.132 (inactive)
same,composite z-score,[5],0.505
same,composite z-score,[6],0.33
same,composite z-score,[7],0.265
same,composite z-score,[8],0.417
same,composite z-score,[9],0.24
same,composite z-score,[10],0.07
COc1ccc(-c2nc3c(c4c2C[C@H](C)OC4)CN(CCC(C)C)CC3)cc1,composite z-score,[1],0.785
same,composite z-score,[2],-0.0348
same,composite z-score,[3],-0.514
same,z-score,[4],0.386 (inactive)
same,composite z-score,[5],1.02
same,composite z-score,[6],1.08
same,composite z-score,[7],0.472
same,composite z-score,[8],1
same,composite z-score,[9],0.388
same,composite z-score,[10],-0.296
CO[C@H]1O[C@H](CO)[C@@H](OC(=O)Nc2ccc3c(c2)OCO3)[C@H](OC(=O)Nc2ccccc2-c2ccccc2)[C@@H]1OC(=O)Nc1ccccc1-c1ccccc1,composite z-score,[1],1.29
same,composite z-score,[2],0.277
same,composite z-score,[3],0.542
same,z-score,[4],0.176 (inactive)
same,composite z-score,[5],1.38
same,composite z-score,[6],1.15
same,composite z-score,[7],0.23
same,composite z-score,[8],0.936
same,composite z-score,[9],0.271
same,composite z-score,[10],-0.548
